Reference: PubChem BioAssay (NCATS)
Results filed as inconclusive are left out. Active and inactive are the calls of the source. Calls come from the whole dose curve; as a rule, active = well fitted curve in the direction sought with a large enough effect; inconclusive = small, poorly fitted or top-dose-only effect, or another doubt; inactive = no such curve, though single readings can be large; an effect the other way counts as inactive or inconclusive.

assay: qHTS for Inhibitors of Plasmodium falciparum (HB3) proliferation (AID 504318); note: nearly all actives have a fitted effect of over 60% in size; conditions: P. falciparum HB3 in erythrocytes, SYBR Green DNA, 72 h; series mostly up to 7.21 µM
Method in brief: (§1)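 Parasite growth measured as SYBR Green DNA fluorescence (ex 485, em 535 nm) after overnight lysis following 72 h culture at 37 °C, 0.3% parasitemia, 2.5% hematocrit. Values normalized against DMSO and 0.29 uM artemisinin controls, with plate-stack correction.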

Potency, inactive:
COC(=O)N1CCc2cc(OC)c(OC)cc2C1Cc1ccc(OC)cc1 (stereo not given), COC(=O)N[C@@H](c1ccccc1)[C@]1(C(=O)OC)CCCC1=O, C=CCOC(=O)N[C@H](C(C(=O)OC)=C(C)NCc1ccccc1)c1ccc(C)cc1, C=CCN1c2ccccc2[C@]23C[C@@H](C(=O)OC)N(C(=O)COCc4ccccc4)C2=NC(C(=O)OC)=C(C(=O)OC)[C@H]13, CC(C)(C)OC(=O)NCCCC1=CC2=CC(=O)C(C)(OC(=O)c3cccs3)C(=O)C2=CO1 (stereo not given), COC/C=C/C1=CC2=CC(=O)C(C)(OC(=O)c3cnc4ccccc4n3)C(=O)C2=CN1CCOC (stereo not given)

assay: qHTS for Inhibitors of Plasmodium falciparum (CP250) proliferation (AID 504320); conditions: P. falciparum CP250 in erythrocytes, SYBR Green DNA, 72 h; series mostly up to 6.7 µM
Method in brief: as §1

Potency, inactive:
COC(=O)N1CCc2cc(OC)c(OC)cc2C1Cc1ccc(OC)cc1 (stereo not given), COC(=O)C1=C(C(=O)OC)[C@@H]2Nc3ccccc3[C@@]23C[C@@H](C(=O)OC)N(C(=O)c2ccco2)C3=N1, COC(=O)N[C@@H](c1cccc(C)c1)C(C(C)=O)C(=O)OC (stereo not given in full), COC(=O)c1ccccc1S(=O)(=O)N1CCc2nc(COc3ccccc3)c3c(c2C1)CO[C@@H](C)C3, CCCCC1=CC2=CC(=O)C(C)(OC(=O)CC)C(=O)C2=CN1CCc1c[nH]c2ccccc12 (stereo not given), CCN1C(=O)[C@@H]2[C@H]3[C@H](O)[C@H](O)CC(=NO[C@@H](C)c4cc(-c5c(C)cc(C)cc5C)no4)[C@@H]3CC[C@H]2C1=O, C=CCN1C=C2C(=O)C(C)(OC(=O)c3cnc4ccccc4n3)C(=O)C=C2C=C1/C=C/COC (stereo not given), COC(=O)CCC(=O)OC1(C)C(=O)C2=CN(Cc3ccc(OC)cc3)C(c3ccc(OC)cc3)=CC2=C(Br)C1=O (stereo not given), COC(=O)C1=C(C(=O)OC)[C@@H]2N(C)c3ccc(OC)cc3[C@@]23C[C@@H](C(=O)OC)N(S(=O)(=O)c2cccs2)C3=N1, COC(=O)N[C@@H](c1ccccc1)[C@]1(C(=O)OC)CCCC1=O, CCN1C(=O)N[C@@H](c2cccs2)C(C(=O)OC)=C1C, COC(=O)[C@@H](NC(=O)N1CCc2nc(-c3ccc(OC)cc3C)c3c(c2C1)CO[C@@H](c1ccccc1)C3)C(C)C, COC(=O)CCC(=O)OC1(C)C(=O)C=C2C=C(C3CC3)N(C3CCCCC3)C=C2C1=O (stereo not given), COC(=O)[C@]1(C)C=C[C@@H](C)[C@H](c2ccccc2Br)N1C(=O)C(F)(F)F, CCOC(=O)N1C2=NC(C(=O)OC)=C(C(=O)OC)[C@@H]3N(C)c4ccc(OC)cc4[C@]23C[C@H]1C(=O)OC, C[C@@H](c1ccccc1)N1C(=O)[C@@H]2[C@H]3[C@H](O)[C@H](O)CC(=NNC(=O)OCc4ccccc4)[C@@H]3CC[C@H]2C1=O, CCCNC(=O)N1C2=NC(C(=O)OC)=C(C(=O)OC)[C@@H]3Nc4ccccc4[C@]23C[C@H]1C(=O)OC, CC=Cc1cc2ccccc2c2c(C(=O)OC)c(C(=O)OC)c(C(=O)OC)n12, COC(=O)C1=C(C(=O)OC)[C@@H]2Nc3ccccc3[C@@]23C[C@@H](C(=O)OC)N(C(=O)c2ccc(Br)cc2)C3=N1, CC1(OC(=O)C2CCCC2)C(=O)C=C2C=C(c3ccsc3)N(c3ccc(CO)cc3)C=C2C1=O (stereo not given), C=CCOC(=O)N[C@H](C(C(=O)OC)=C(C)NCc1ccccc1)c1ccc(C)cc1, COC(=O)C1=C(C)N(Cc2ccco2)C(=O)N[C@@H]1c1ccco1, C=CCN1c2ccccc2[C@]23C[C@@H](C(=O)OC)N(C(=O)COCc4ccccc4)C2=NC(C(=O)OC)=C(C(=O)OC)[C@H]13, COC(=O)CCCC1=CC2=C(c3ccccc3)C(=O)C(C)(OC(=O)C3CCCC3)C(=O)C2=CN1C1CCCC1 (stereo not given), CCCCc1nc2c(c3c1C[C@H](C)OC3)CN(S(=O)(=O)c1ccc(Cl)c3nonc13)CC2, CC#CCN1c2ccccc2[C@]23C[C@@H](C(=O)OC)N(C(C)=O)C2=NC(C(=O)OC)=C(C(=O)OC)[C@H]13, C=C(C(C)=O)C(O)c1cccs1 (stereo not given), CC(C)(C)OC(=O)NCCCC1=CC2=CC(=O)C(C)(OC(=O)c3cccs3)C(=O)C2=CO1 (stereo not given), COC/C=C/C1=CC2=CC(=O)C(C)(OC(=O)c3cnc4ccccc4n3)C(=O)C2=CN1CCOC (stereo not given)
